# Measured values reported in the supplement of paper PMC8728848.
# The entries come from a sample that favours the strongest signals as a whole.
# B1: DEC205 (Homo sapiens), O60449 (protein)
# chain: MRTGWATPRRPAGLLMLLFWFFDLAEPSGRAANDPFTIVHGNTGKCIKPVYGWIVADDCDETEDKLWKWVSQHRLFHLHSQKCLGLDITKSVNELRMFSCDSSAMLWWKCEHHSLYGAARYRLALKDGHGTAISNASDVWKKGGSEESLCDQPYHEIYTRDGNSYGRPCEFPFLIDGTWHHDCILDEDHSGPWCATTLNYEYDRKWGICLKPENGCEDNWEKNEQFGSCYQFNTQTALSWKEAYVSCQNQGADLLSINSAAELTYLKEKEGIAKIFWIGLNQLYSARGWEWSDHKPLNFLNWDPDRPSAPTIGGSSCARMDAESGLWQSFSCEAQLPYVCRKPLNNTVELTDVWTYSDTRCDAGWLPNNGFCYLLVNESNSWDKAHAKCKAFSSDLISIHSLADVEVVVTKLHNEDIKEEVWIGLKNINIPTLFQWSDGTEVTLTYWDENEPNVPYNKTPNCVSYLGELGQWKVQSCEEKLKYVCKRKGEKLNDASSDKMCPPDEGWKRHGETCYKIYEDEVPFGTNCNLTITSRFEQEYLNDLMKKYDKSLRKYFWTGLRDVDSCGEYNWATVGGRRRAVTFSNWNFLEPASPGGCVAMSTGKSVGKWEVKDCRSFKALSICKKMSGPLGPEEASPKPDDPCPEGWQSFPASLSCYKVFHAERIVRKRNWEEAERFCQALGAHLSSFSHVDEIKEFLHFLTDQFSGQHWLWIGLNKRSPDLQGSWQWSDRTPVSTIIMPNEFQQDYDIRDCAAVKVFHRPWRRGWHFYDDREFIYLRPFACDTKLEWVCQIPKGRTPKTPDWYNPDRAGIHGPPLIIEGSEYWFVADLHLNYEEAVLYCASNHSFLATITSFVGLKAIKNKIANISGDGQKWWIRISEWPIDDHFTYSRYPWHRFPVTFGEECLYMSAKTWLIDLGKPTDCSTKLPFICEKYNVSSLEKYSPDSAAKVQCSEQWIPFQNKCFLKIKPVSLTFSQASDTCHSYGGTLPSVLSQIEQDFITSLLPDMEATLWIGLRWTAYEKINKWTDNRELTYSNFHPLLVSGRLRIPENFFEEESRYHCALILNLQKSPFTGTWNFTSCSERHFVSLCQKYSEVKSRQTLQNASETVKYLNNLYKIIPKTLTWHSAKRECLKSNMQLVSITDPYQQAFLSVQALLHNSSLWIGLFSQDDELNFGWSDGKRLHFSRWAETNGQLEDCVVLDTDGFWKTVDCNDNQPGAICYYSGNETEKEVKPVDSVKCPSPVLNTPWIPFQNCCYNFIITKNRHMATTQDEVHTKCQKLNPKSHILSIRDEKENNFVLEQLLYFNYMASWVMLGITYRNNSLMWFDKTPLSYTHWRAGRPTIKNEKFLAGLSTDGFWDIQTFKVIEEAVYFHQHSILACKIEMVDYKEEHNTTLPQFMPYEDGIYSVIQKKVTWYEALNMCSQSGGHLASVHNQNGQLFLEDIVKRDGFPLWVGLSSHDGSESSFEWSDGSTFDYIPWKGQTSPGNCVLLDPKGTWKHEKCNSVKDGAICYKPTKSKKLSRLTYSSRCPAAKENGSRWIQYKGHCYKSDQALHSFSEAKKLCSKHDHSATIVSIKDEDENKFVSRLMRENNNITMRVWLGLSQHSVDQSWSWLDGSEVTFVKWENKSKSGVGRCSMLIASNETWKKVECEHGFGRVVCKVPLGPDYTAIAIIVATLSILVLMGGLIWFLFQRHRLHLAGFSSVRYAQGVNEDEIMLPSFHD
# Tests used:
# Assay in all cases: glycan array binding signal (z-score within array); higher = stronger binding
# Conditions in all cases: glycan notation: IUPAC condensed, linker removed
# [1] = biological target: Fuc(a1-2)Gal(b1-3)GalNAc(b1-3)Gal(a1-4)Gal(b1-4)Glc
# Method in brief: (§1)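 From the Consortium for Functional Glycomics database, 3228 arrays were curated, keeping only those whose protein sequence was available. Binding is given as a within-array Z-score averaged across arrays sharing a protein sequence and across linkers. Negative Z-scores can be read as non-binding.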
# [2] = biological target: Fuc(a1-2)Gal(b1-4)[Fuc(a1-3)]GlcNAc(b1-3)Gal(b1-4)[Fuc(a1-3)]GlcNAc(b1-3)Gal(b1-4)[Fuc(a1-3)]GlcNAc
# Method in brief: as §1
# [3] = biological target: Fuc(a1-3)[Gal(b1-4)]GlcNAc
# Method in brief: as §1
# Gal(a1-2)Gal = biological target: Gal(a1-2)Gal
# Method in brief: as §1
# Gal(a1-3)Gal(b1-3)GlcNAc = biological target: Gal(a1-3)Gal(b1-3)GlcNAc
# Method in brief: as §1
# Gal(a1-3)Gal(b1-4)Glc = biological target: Gal(a1-3)Gal(b1-4)Glc
# Method in brief: as §1
# [4] = biological target: Gal(b1-3)[Neu5Ac(a2-6)]GalNAc
# Method in brief: as §1
# [5] = biological target: GlcNAc(b1-3)Gal(b1-3)GalNAc
# Method in brief: as §1
# [6] = biological target: GlcNAc(b1-4)GlcNAc(b1-4)GlcNAc
# Method in brief: as §1
# [7] = biological target: GlcNAc(b1-6)Gal(b1-4)GlcNAc
# Method in brief: as §1
# Kdn(a2-3)Gal(b1-4)GlcNAc = biological target: Kdn(a2-3)Gal(b1-4)GlcNAc
# Method in brief: as §1
# [8] = biological target: Man(a1-2)Man(a1-3)[Man(a1-2)Man(a1-6)]Man(a1-6)[Man(a1-2)Man(a1-2)Man(a1-3)]Man(b1-4)GlcNAc(b1-4)GlcNAc
# Method in brief: as §1
# [9] = biological target: Man(a1-3)[Man(a1-6)]Man(a1-6)[Man(a1-3)]Man(b1-4)GlcNAc(b1-4)GlcNAc
# Method in brief: as §1
# [10] = biological target: Neu5Ac(a2-3)Gal(b1-3)[Neu5Ac(a2-3)Gal(b1-4)]GlcNAc
# Method in brief: as §1
# [11] = biological target: Neu5Ac(a2-3)Gal(b1-4)[Fuc(a1-3)]GlcNAc(b1-3)Gal
# Method in brief: as §1
# [12] = biological target: Neu5Ac(a2-8)Neu5Ac(a2-3)[GalNAc(b1-4)]Gal(b1-4)Glc
# Method in brief: as §1
# [13] = biological target: Neu5Ac(a2-8)Neu5Ac(a2-8)Neu5Ac(a2-3)[GalNAc(b1-4)]Gal(b1-4)Glc
# Method in brief: as §1
binder,measurement,setting,value
B1,glycan array binding signal (z-score),[1],-0.222
same,glycan array binding signal (z-score),[2],1.97
same,glycan array binding signal (z-score),[3],-0.335
same,glycan array binding signal (z-score),Gal(a1-2)Gal,-0.046
same,glycan array binding signal (z-score),Gal(a1-3)Gal(b1-3)GlcNAc,-0.064
same,glycan array binding signal (z-score),Gal(a1-3)Gal(b1-4)Glc,1.66
same,glycan array binding signal (z-score),[4],-0.279
same,glycan array binding signal (z-score),[5],-0.229
same,glycan array binding signal (z-score),[6],3.79
same,glycan array binding signal (z-score),[7],-0.071
same,glycan array binding signal (z-score),Kdn(a2-3)Gal(b1-4)GlcNAc,1.75
same,glycan array binding signal (z-score),[8],0.357
same,glycan array binding signal (z-score),[9],-0.154
same,glycan array binding signal (z-score),[10],-0.395
same,glycan array binding signal (z-score),[11],-0.262
same,glycan array binding signal (z-score),[12],0.013
same,glycan array binding signal (z-score),[13],-0.243
